The campaign covered roughly 370,000 compounds. About 4,700 (1.3%) were called active. The sample holds actives, similar compounds and a random draw of the others, so the mix is not that of the screen. A number with no mark means an inactive call.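 Rule for the calls: active = inhibition above the plate cutoff, the mean of all test compounds on that plate plus 3 SD (cut at about 35% in these data); inactive = the rest.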
Assay: small molecules binding CAG repeat RNA – biochemical, fluorescence, primary screen (AID 651821);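 note: 0% = DMSO alone and 100% = 100 µM mitoxantrone as full dye displacement; higher means more dye released from RNA so lower well fluorescence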
Details: r(CAG) RNA repeat, TO-PRO-1 dye displacement fluorescence; at 3 µM; stronger effect = higher value

SMILES | inhibition
O=C(O)C1CC=C(Cl)CC1C(=O)NCc1ccccc1 (stereo not given) | 1.32%
O=C(CN1CCN(c2ncc(C(F)(F)F)cc2Cl)CC1)Nc1ccc2c(c1)OCO2 | -4.82%
Cc1ccc(C)c(-n2c(SCC(=O)O)nc3sc4c(c3c2=O)CCCC4)c1 | 27.1%
CCOC(=O)C(NC(=O)CC(C)C)(Nc1sc2c(c1C(N)=O)CCCC2)C(F)(F)F (stereo not given) | -6.2%
O=C(CSc1nnc(-c2ccccn2)n1-c1ccccc1)Nc1ccc2c(c1)OCO2 | 1.36%
CCOC(=O)Cn1c2c(n(-c3ccc(F)cc3)c1=O)C=C(c1ccccc1)[C@@H](C)C(C(=O)N(C)C1CCCCC1)=C2 | 7.36%
FC(F)(F)c1cccc(Cn2ccc3ccc(-c4ccc5ccn(Cc6ccccc6)c5c4)cc32)c1 | 11%
COc1ccccc1-n1c(SCC(=O)O)nc2sc3c(c2c1=O)CCC3 | 5.16%
O=C(c1cc(-c2ccco2)nc2ccccc12)N(Cc1nnc(-c2ccc(Cl)cc2)o1)C1CC1 | 8.3%
COCc1cc(N2CCN(C(=O)OC(C)(C)C)C[C@@H]2C)ccc1N1CCN(Cc2ccccc2)[C@H](C)C1 | 3.76%
O=C(Nc1nnc(-c2ccccc2)o1)c1cccc(S(=O)(=O)N2CCOCC2)c1 | 8.5%
O=C(Nc1ccccc1)N1CCN(Cc2nc3ccccc3c(=O)[nH]2)CC1 | -0.05%
C=C(C)C1CC23C(=O)C4(C(=O)c5ccccc5)C[C@@]5(C)CCC(CC2C1(C)C)(C4=O)C35OC (stereo not given in full) | 8.07%
O=C(COc1ccccc1Cl)Nn1cnnc1 | 2.37%
COC(=O)c1ccc(NC(=O)c2ccccc2NS(=O)(=O)c2ccccc2)cc1 | 74.1% (active)
COc1ccc(C(=O)C(C)OC(=O)c2cccc(S(=O)(=O)Nc3c(C)n(C)n(-c4ccccc4)c3=O)c2)cc1 (stereo not given) | 7.06%
O=C(Nc1nncs1)c1cccc(S(=O)(=O)N2CCCCC2)c1 | 0.89%
COc1cc(C2C(C(=O)c3ccco3)=C(O)C(=O)N2c2cc(C)on2)ccc1OCc1ccccc1 (stereo not given) | 10.3%
COc1ccc(-c2csc3ncnc(N4CCN(S(=O)(=O)c5cccc(F)c5)CC4)c23)cc1 | 3.79%
CN1[C@H](Cc2ccccc2)COc2cccc(N3CCSCC3)c2S1(=O)=O | 4.7%
C=CCN1C(C(=O)OC)CN(Cc2cn(Cc3ccccc3)nn2)CCS1(=O)=O (stereo not given) | 3.76%
Cc1cc2nc3c(=O)[nH]c(=O)nc-3n(C[C@H](O)[C@H](O)[C@H](O)CO)c2cc1C | -477%
COc1cccc(/C=N/Nc2ccc(S(=O)(=O)Nc3ccccc3C(=O)O)cc2[N+](=O)[O-])c1O | 93.8% (active)

SMILES | inhibition
CN(C)Cc1cn(-c2ccc(-c3noc4c3C(=O)N(CC(=O)N3CCOCC3)CC4)cc2)nn1 | 4.11%
C[C@@H]1CN([C@H](C)CO)C(=O)CCCn2cc(nn2)CO[C@H]1CN(C)C(=O)Nc1ccc(N2CCCCC2)cc1 | 9.11%
COc1ccccc1C(=O)NC(CCSC)C(=O)NNC(=O)c1ccccc1C (stereo not given) | -5.48%
COC(=O)C1=C(C(=O)OC)C2C=C(C(C)C)C1C(=O)C2(C)O (stereo not given) | 2.51%
COc1cccc(NC(=O)N(C)C[C@@H]2OCc3cn(nn3)CCCC(=O)N([C@@H](C)CO)C[C@H]2C)c1 | 1.49%
CC(NCc1ccco1)C(=O)N1CCCCC1 (stereo not given) | 2.88%
COC(=O)C(Cc1c[nH]c2ccccc12)NC(=O)CCNC(=O)c1ccco1 (stereo not given) | 2%
COC(=O)c1c(NC(=O)C2CC(C)=C(C)CC2C(=O)O)sc2c1CCCCC2 (stereo not given) | 53.5% (active)
C=CCN1C(=O)[C@@H](CC(=O)NCCCOCCCC)[C@]2(C(=O)OCC)CCCCC/C=C/12 | 0.69%
CC(C)c1ccc(CC(=O)N2CCC2(C)C(=O)NS(=O)(=O)c2ccc(C(C)(C)C)cc2)cc1 (stereo not given) | 71% (active)
Cc1cc(N2CCN(C(=O)OC(C)(C)C)C[C@H]2C)ccc1N1CCN(Cc2ccccc2)[C@H](C)C1 | 0.53%
C=CCN(C(=O)[C@@H](CCCC)[C@@H](O)c1ccc(Cl)cc1)c1ccccc1 | -0.19%
CCn1c(SCC(=O)Nc2ccc(S(=O)(=O)Nc3onc(C)c3C)cc2)nnc1-c1ccccc1 | 35.5% (active)
Cc1cc(/C=C2/C(=N)N3C(=NC2=O)SN=C3S(C)(=O)=O)c(C)n1-c1ccccc1 | 58.3% (active)
O=C(/C=C/c1cn(-c2ccccc2)nc1-c1ccc2c(c1)OCCO2)NCCCN1CCOCC1 | -0.21%
Cc1ccc(S(=O)(=O)NCCC(c2ccccc2)c2ccccc2)cc1C(=O)O | 42.4% (active)
CCOC(=O)C1(Cc2ccccc2)CCN(Cc2cn(C(C)=O)c3ccccc23)CC1 | -1.49%
O=C(c1cc(-c2ccc(Cl)s2)nc2ccccc12)N1CCOCC1 | 3.5%
Cc1ccc(NC(=O)Nc2cc(C)nn2-c2ccccc2)cc1 | 0.22%
Nc1[nH]c(=S)nc2nc(-c3ccccc3)c(-c3ccccc3)nc12 | 41.4% (active)
CC(=O)C1(C(=O)Nc2nccs2)CC(c2ccccc2C(F)(F)F)=NO1 (stereo not given) | 2.46%
C[C@H]1[C@H](c2ccccc2)Oc2cc(Br)ccc2S(=O)(=O)N1Cc1cccc(F)c1 | 3.74%
